Assay outcomes deposited in PubChem BioAssay by several laboratories.
GAA850 FXN act: increases GAA850 frataxin promoter reporter activity | activation, % at 6 µM | AID 540364 | HEK293 lucGAA850 FXN promoter luciferase reporter, 24 h; percent of 10 µM SAHA response | 360,000 compounds, 0.56% hits;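 active = activation above the average of all compounds screened plus 3 SD, cutoff fixed separately per campaign, cut at about 7.5% in these data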
DAX1 inh: NR0B1 (DAX1) inhibition; P51843; HEK293 Gal4-DAX1 luciferase reporter, luminescence; inhibition, % at 6.75 µM; 340,000 compounds, 0.99% hits; AID 504766;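 active = inhibition above the mean over all tested compounds plus 3 SD, cut at about 4.2% in these data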;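 also: inhibition shows as a rise in luminescence from relieved DAX1 repression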
HSF-1 act: increases HSF-1 driven luciferase reporter signal | NIH3T3-HGL HSF-1 luciferase reporter, MG132, 8 h; 100% = twice DMSO control signal | activation, % at 9 µM | 300,000 compounds, 1.7% hits;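 active = mean replicate activation of at least 50% with a set share of replicates each reaching 50%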
HSP90 refold inh: inhibitors of HSP90 luciferase refolding in rabbit reticulocyte lysate. luciferase refolding luminescence, 3 h. 290,000 compounds, 0.91% hits. inhibition, % at 5.6 µM. AID 1789;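 active = inhibition above the screen-wide mean plus 3 SD, computed separately per campaign, cut at about 16% in these data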;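 also: inhibitors lower the luminescence because luciferase stays unfolded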
HSF1 inhib: HSF1 inhibition | NIH3T3-HGL HSE-luciferase, MG132-induced, luminescence 8 h; hits give low values | activity change, negative = inhibition, % at 7.5 µM (by protocol) | 300,000 compounds, 0.77% hits | AID 2098;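 active = more than half of replicate wells show activity change below -50%, luminescence cut by over half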;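 also: luciferase reports HSF-1 transcriptional activity via heat shock element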
AHR activator: activates the human aryl hydrocarbon receptor; AID 2796; 320,000 compounds, 2.5% hits; AHR-responsive luciferase reporter cells, luminescence; activation, % at 5 µM; in the data active = activation above about 47%
Target sequence (P35869 whole entry, looked up): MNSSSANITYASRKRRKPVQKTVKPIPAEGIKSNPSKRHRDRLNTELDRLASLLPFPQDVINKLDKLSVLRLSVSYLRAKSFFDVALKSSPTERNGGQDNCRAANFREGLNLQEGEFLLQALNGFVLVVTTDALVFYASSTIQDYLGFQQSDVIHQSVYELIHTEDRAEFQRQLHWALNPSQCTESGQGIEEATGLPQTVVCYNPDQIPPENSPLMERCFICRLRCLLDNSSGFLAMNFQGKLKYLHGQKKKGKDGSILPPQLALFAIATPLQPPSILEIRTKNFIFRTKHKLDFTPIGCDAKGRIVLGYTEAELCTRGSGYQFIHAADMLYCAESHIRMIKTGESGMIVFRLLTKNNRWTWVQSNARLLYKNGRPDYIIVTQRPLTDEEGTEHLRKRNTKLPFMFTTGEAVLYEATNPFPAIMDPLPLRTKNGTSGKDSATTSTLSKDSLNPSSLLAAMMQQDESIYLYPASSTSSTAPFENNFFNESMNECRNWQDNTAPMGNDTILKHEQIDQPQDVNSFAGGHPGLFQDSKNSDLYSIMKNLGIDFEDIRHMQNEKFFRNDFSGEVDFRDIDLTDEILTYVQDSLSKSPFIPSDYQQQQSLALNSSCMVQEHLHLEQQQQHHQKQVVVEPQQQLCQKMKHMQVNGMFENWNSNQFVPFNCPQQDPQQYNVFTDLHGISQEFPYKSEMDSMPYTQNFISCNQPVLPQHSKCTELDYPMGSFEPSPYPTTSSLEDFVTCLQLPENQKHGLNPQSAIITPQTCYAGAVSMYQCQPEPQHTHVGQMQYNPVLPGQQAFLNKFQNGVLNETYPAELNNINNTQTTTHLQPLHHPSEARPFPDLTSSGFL
Each line names hits and unclear results; the compound was inactive in the other large screens. An excerpt weighted towards active compounds, which were near 5.9% of everything screened.

CC[C@@H](C)C(NC(=O)OC(C)(C)C)c1cn([C@@H](Cc2cc3ccccc3[nH]2)C(=O)N2CCN(C(=O)OC(C)(C)C)CC2)nn1 (stereo not given in full)	none
O=c1c2ccccc2sc2ccc(NCCCN3CCOCC3)cc12	none (no result: HSP90 refold inh)
COC(=O)Nc1ccc(SCC(=O)c2ccc(Cl)cc2)cc1	HSF-1 act 107
O=C(N(c1ccccn1)c1ccccn1)C12CC3CC(CC(C3)C1)C2	none
Cc1ccc(NS(=O)(=O)c2cccc(C(=O)NCCCN3CCCC3=O)c2)cc1	none (no result: HSP90 refold inh)
CCOC(=O)c1[nH]c(C)c(C(=O)NCCC2=CCCCC2)c1C	HSF-1 act 61
Nc1c(C(=O)c2ccccc2)sc2snc(SCC(=O)c3ccccc3)c12	HSF-1 act 111
CC(=O)N/C(=C\c1ccccc1)C(=O)OCC(=O)c1c(N)n(C)c(=O)n(C)c1=O	none (no result: HSF-1 act, HSP90 refold inh, HSF1 inhib)
CN(c1ccc(C(=O)N2CCN(Cc3ccccc3)CC2)cc1)S(=O)(=O)c1ccccc1	none
C=CCC[C@@H](Cc1ccc(F)cc1)C(=O)O[C@H](CNC(=O)[C@@H](CC=C)CC(=O)N[C@H](CO)Cc1ccccc1)c1ccccc1	none (no result: HSF-1 act, HSP90 refold inh, HSF1 inhib)
COc1ccc2nc(Nc3ccccc3OC)sc2c1	HSF-1 act 73
CCOC(=O)C1CCN(C(=O)C(C)Sc2nnc3ccccn23)CC1 (stereo not given)	none (no result: HSF-1 act, HSP90 refold inh, HSF1 inhib)
COc1ccc(/C(N)=N/OC(=O)c2ccc(Br)o2)cc1	AHR activator 68.5
O=C(N/N=C/c1ccccc1C(=O)O)c1cccc(S(=O)(=O)Nc2cc(Cl)ccc2Cl)c1	none
COC(=O)c1c(N2C(=O)[C@H]3[C@@H](C2=O)[C@]2(C(=O)Nc4c(C)cccc42)N2CCC[C@@H]32)sc(C)c1C	HSF1 inhib -74
CC(C)(C)c1ccc(/C=N/NC(=S)NC2CCCCC2)cc1	HSF-1 act 55.8
COc1ccccc1NC(=O)c1csc2c1CCC(C)C2 (stereo not given)	AHR activator 55
CCCC(=O)Nc1ccc(C(=O)Nc2cc(C(F)(F)F)ccc2Cl)cc1	AHR activator 62.7
Cc1[nH]c2ccccc2c1/C=N/Nc1ccc([N+](=O)[O-])cc1	none
CC(Oc1ccccc1)C(=O)N=Nc1c(O)[nH]c2ccc(Br)cc12 (stereo not given)	HSF-1 act 70
CC(=O)Nc1ccc(NC(=O)c2cc[n+]([O-])cc2)cc1	none
COc1ccccc1C(=O)NNC(=O)c1ccc(O)cc1	none (no result: HSF-1 act, HSP90 refold inh, HSF1 inhib, AHR activator)
COc1cc(NC(=O)CCn2c(=S)[nH]c3ccccc3c2=O)cc(OC)c1OC	none (no result: HSF-1 act, HSP90 refold inh, HSF1 inhib, AHR activator)
CC(=O)c1cccc(Nc2nc(-c3sc(C)nc3C)cs2)c1	none
CC(C)NC(=O)C(Cc1ccccc1)N1C(=O)c2ccccc2C1=O (stereo not given)	AHR activator 55
O=C(OCc1nnc(-c2ccccc2)o1)C12CC3CC(CC(Br)(C3)C1)C2	DAX1 inh 4.8 (no result: AHR activator)
Cc1ccccc1Cn1c(=O)n(Cc2ccco2)c(=O)c2ccccc21	DAX1 inh 4.5
O=C(NCCc1cccc(Cl)c1)c1cc2ccccc2oc1=O	HSF-1 act 278
[N-]=[N+]=NC1CC(CO)OC1n1ccc(=O)[nH]c1=O (stereo not given)	none
C(#Cc1c(-c2ccsc2)sc2ccccc12)c1ccsc1	AHR activator 72 (no result: HSF-1 act, HSP90 refold inh, HSF1 inhib)
Cc1ccc(NC(=O)NC(=O)N(C(C)C)S(C)(=O)=O)nc1	none (no result: HSF-1 act, HSF1 inhib)
O=C(Cc1nnc(NC(=O)c2ccccc2)s1)N/N=C/c1ccco1	AHR activator 115
c1ccc(CSc2nnc(-c3ccco3)n2Cc2ccco2)cc1	HSF-1 act 80
CCOC(=O)c1c(NC(=O)COc2ccccc2OCC)sc2c1CC(C)(C)NC2(C)C	none (no result: HSP90 refold inh)
N#C/C(=C\c1ccccc1)C(=O)Nc1ccccn1	none
O=C(NC1=NCCS1)c1ccc(Cl)c(Cl)c1	DAX1 inh 5.4
O=C(CS(=O)(=O)c1cn(Cc2ccc(Cl)cc2)c2ccccc12)N1CCCC1	none
COc1ccccc1C(=O)NCC(=O)Nc1ccc2c(c1)OCO2	none (no result: HSF-1 act, HSP90 refold inh, HSF1 inhib, AHR activator)
CC(C)(C)c1ccc(C(=O)/C(C#N)=C/c2cccs2)cc1	DAX1 inh 4.6
O=C(O)c1cccnc1SCc1cccc(Cl)c1	none
CCc1ccc(C(=O)CSC2=C(C#N)C(c3ccco3)C(C(C)=O)=C(C)N2)cc1 (stereo not given)	none (no result: GAA850 FXN act, DAX1 inh)
Cc1ccc2cccnc2c1NC(=S)NC(=O)c1ccccc1	HSF-1 act 137, AHR activator 69
Cc1oc2c(c1C(=O)O)C(=O)c1ccccc1C2=O	none
CCOC(=O)c1c(C)[nH]c(C(=O)OCc2ccccc2F)c1C	DAX1 inh 5.5
Cc1ccccc1NC(=O)NCCN1C(=O)C2C3C=CC(C3)C2C1=O (stereo not given)	DAX1 inh 4.7
CCn1nnc(NC(=O)c2sc3ccccc3c2Cl)n1	HSF-1 act 74
NC(=O)c1ccc(N=C2C(=O)Nc3ccc([N+](=O)[O-])cc32)cc1	DAX1 inh 5.3
O=C(Cc1ccc(Cl)cc1)NN1C(=O)c2ccccc2C1=O	none
CC1=NN(C(C#N)c2ccc(F)cc2)C(c2ccccc2)C1 (stereo not given)	none
CCN1/C(=C(\O)c2ccccc2)C(=O)c2ccccc2S1(=O)=O	HSF1 inhib -70
Cc1ccccc1Cn1c(=O)n(-c2ccccc2)c(=O)c2ccc(C(=O)NCc3ccco3)cc21	DAX1 inh 4.6
CCOC(=O)c1c(C)[nH]c(C(=O)OCc2ccc(F)cc2)c1C	HSF-1 act inconclusive (no result: AHR activator)
CCCn1c(C)cc(C(=O)COc2ccc(-c3nnco3)cc2)c1C	HSP90 refold inh 16 (no result: HSF-1 act, HSF1 inhib)
COc1ccc(/C=C/C(=O)c2cccc(-n3cnnn3)c2)cc1O	HSF-1 act 57
Cc1cc(C)c(O)c(-c2cc(C(=O)Nc3cccnc3)[nH]n2)c1	none
O=C(CN(C(=O)CNC(=O)c1cccs1)c1ccccc1F)NC1CCCC1	none
Cc1cc(/C=C2\NC(=O)NC2=O)c(C)n1-c1cccnc1	AHR activator 100 (no result: DAX1 inh)
O=C(CN1C(=O)C2C3CC(C(Br)C3Br)C2C1=O)Nc1ccc(C(=O)O)cc1 (stereo not given)	none
Cn1nnnc1SCCNC(=O)C1CCC(=O)N(CCc2cccc(F)c2)C1 (stereo not given)	none
O=C(CCNC(=O)c1ccccc1Cl)NNC(=O)c1ccccc1O	AHR activator 68 (no result: HSP90 refold inh)
CC1CCc2nn(CC(=O)N3CCc4ccccc43)cc2C1 (stereo not given)	DAX1 inh 4.6
Cc1cccc(Cn2c(=O)n(Cc3ccco3)c(=O)c3ccccc32)c1	none (no result: HSF-1 act, HSF1 inhib)
COc1ccc2nc(NC(=O)c3ccc([N+](=O)[O-])o3)sc2c1	HSF-1 act 132, AHR activator 52
Cn1c(N)c(C(=O)Nc2ccc3ccccc3c2)sc1=S	AHR activator 93
Cn1c(N)c(C(=O)N/N=C/c2ccccc2)sc1=S	AHR activator 101
O=C(COC(=O)c1ccc2c(c1)OCO2)Nc1ccccc1Cl	none (no result: HSF-1 act, HSP90 refold inh, HSF1 inhib)
CN(N=Nc1ccc([N+](=O)[O-])cc1)c1ccccc1	HSF-1 act 74
Cc1ccc(C(=O)n2cnnc2N)cc1	HSF-1 act 66.1
